High-throughput results from PubChem BioAssay.
Most compounds without a hit are left out; they make up all but 3% or so of the library.
BioA inh – BioA (M. tuberculosis) enzyme inhibition. purified M. tuberculosis BioA enzyme, plate reader. inhibition, % at 9.99 µM. 360,000 compounds, 0.096% hits. AID 602481; in the data active = inhibition above about 40%
Mtb FBA inh – inhibits M. tuberculosis FBA enzyme; 360,000 compounds, 2.3% hits; AID 588726; P9WQA3; purified M. tuberculosis FBA, fluorescence read-out; inhibition, % at 1 µM; in the data active = inhibition above about 27%
Target sequence (P9WQA3 whole entry, looked up): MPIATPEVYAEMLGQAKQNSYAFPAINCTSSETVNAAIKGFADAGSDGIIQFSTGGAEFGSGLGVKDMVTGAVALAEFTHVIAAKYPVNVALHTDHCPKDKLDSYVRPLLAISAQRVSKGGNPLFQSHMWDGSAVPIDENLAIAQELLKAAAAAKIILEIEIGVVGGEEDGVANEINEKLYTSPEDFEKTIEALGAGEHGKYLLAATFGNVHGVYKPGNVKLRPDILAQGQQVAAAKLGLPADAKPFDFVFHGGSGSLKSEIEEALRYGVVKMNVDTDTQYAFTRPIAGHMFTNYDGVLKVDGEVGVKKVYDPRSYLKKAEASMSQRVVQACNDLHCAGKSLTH
BH1578 lux ind – inducers of Vibrio cholerae quorum light production without autoinducers. activation, % at 18.7 µM. AID 588436. V. cholerae BH1578 lux reporter, luminescence, 6 h. 350,000 compounds, 0.16% hits; in the data active = activation mostly above about 9.7%, no sharp cut-off
GDH-TPI inh – counter-screen for M. tuberculosis FBA inhibitors: GDH-TPI coupled enzymes; GDH-TPI coupled enzyme counterscreen, NADH absorbance; inhibition, % at 4.8 µM; 360,000 compounds, 1.2% hits; AID 588335; in the data active = inhibition above about 30%
Each line names hits and unclear results; the compound was inactive in the other large screens.

COc1ccccc1N1CCN(C(=O)c2cc3c(s2)-c2ccccc2OC3)CC1	none
COc1ccc(CCn2cnc3c([nH]c4ccccc43)c2=O)cc1	none (no result: BioA inh)
C[C@@H]1CN([C@H](C)CO)C(=O)c2cc(NC(=O)Cc3ccccc3)ccc2O[C@@H](C)CCCCO[C@H]1CN(C)S(C)(=O)=O	none (no result: Mtb FBA inh, BH1578 lux ind, GDH-TPI inh)
CCOC(=O)CSc1nc(C)c2cc(C)c(C)cc2n1	none
COc1ccc(-c2nn3c(-c4ccccc4)nnc3s2)cc1	none
COc1ccc(-c2nc3ccc([N+](=O)[O-])cc3[nH]2)cc1	none (no result: BioA inh)
CCN(CC)c1ccc(/C=N/N2CCN(c3ccccc3OC)CC2)cc1	GDH-TPI inh 37
CCN(CC)c1ccc(C(=O)N/N=C(\C)c2ccc(OC)c(OC)c2)cc1	GDH-TPI inh 32 (no result: BioA inh)
O=C(Nc1ccc(O)cc1)/C(=C\C=C\c1ccccc1)NC(=O)c1ccccc1	GDH-TPI inh 74.0
Brc1ccc(-c2cn3cccnc3n2)cc1	Mtb FBA inh 139
Cc1ccccc1OCC(=O)Nc1nnc(-c2ccncc2)s1	GDH-TPI inh 33.3 (no result: BioA inh)
COc1ccc(CNC(=O)C[C@H]2CC[C@H](NC(=O)c3cccc(F)c3)[C@H](CO)O2)cc1	none (no result: Mtb FBA inh, BH1578 lux ind, GDH-TPI inh)
CC(C)(C)OC(=O)COc1cc(O)c2c(=O)cc(-c3ccccc3)oc2c1	none (no result: BioA inh)
COc1ccc(/C=N/NS(=O)(=O)c2ccccc2)cc1OC(=O)c1ccc(C)cc1	none
COc1ccccc1CNC(=O)c1cnc2sccn2c1=O	GDH-TPI inh 36
Cc1[nH]nc2c1C(c1ccc(O)cc1)C1=C(CC(C)(C)CC1=O)N2 (centres undefined)	none (no result: BioA inh)
Cc1[nH]ncc1-c1nc2ccccc2[nH]1	none
Cc1c2ccncc2c(C)c2c1[nH]c1ccccc12	none
C[C@H]1CN([C@@H](C)CO)C(=O)c2cccc(NC(=O)c3cnccn3)c2O[C@@H]1CN(C)Cc1ccc2c(c1)OCO2	none (no result: Mtb FBA inh, BH1578 lux ind, GDH-TPI inh)
COc1ccc(NC(=O)N(C)C[C@@H]2Oc3ccc(NS(=O)(=O)c4ccccc4)cc3C(=O)N([C@@H](C)CO)C[C@@H]2C)cc1	none (no result: Mtb FBA inh, BH1578 lux ind, GDH-TPI inh)
O=C(/C=C\c1ccco1)Nc1nc(-c2ccccc2)cs1	none (no result: BioA inh)
CC1CN(C(=O)c2cc3c(=O)n4ccccc4nc3n2C)CC(C)O1 (centres undefined)	Mtb FBA inh active
CCOP(=O)(OCC)c1nc(-c2cccc3ccccc23)oc1NCc1ccc(OC)cc1	Mtb FBA inh 169 (no result: BioA inh)
N#CCSc1ccc2nc(-c3ccccc3)cn2n1	Mtb FBA inh 134.4
CCOP(=O)(OCC)c1nc(-c2cccc3ccccc23)oc1NCc1ccccc1	Mtb FBA inh active
CN(C)CC(=O)N[C@H]1CC[C@@H](CCn2cc(C3CC3)nn2)O[C@H]1CO	none (no result: Mtb FBA inh, BH1578 lux ind, GDH-TPI inh)
CN(C)c1ccc(C(=O)OCC(=O)c2ccc[nH]2)cc1	GDH-TPI inh 30.8
C=CC(=O)Nc1cccc(Oc2ccnc3[nH]ccc23)c1	Mtb FBA inh 180
COCC(=O)Nc1ccc2c(c1)C(=O)N(C)[C@H]1CC[C@H](CC(=O)Nc3cn(C)nc3C)O[C@H]1CO2	none (no result: Mtb FBA inh, BH1578 lux ind, GDH-TPI inh)
CCN(CC)CCn1c(-c2ccc(C)cc2)nc(=S)c2c1CC(C)(C)OC2	GDH-TPI inh 32
Cc1c(OC(C)C(=O)NC2CC(C)(C)NC(C)(C)C2)ccc2c3c(c(=O)oc12)CCC3 (centres undefined)	none
Cc1ccc(NC(=O)C2CC(=O)N/C(=N/N=C/c3ccco3)S2)cc1 (centres undefined)	GDH-TPI inh 44 (no result: BioA inh)
Cc1ccc(SC/C(O)=C(\C#N)c2nc3ccccc3s2)cc1	GDH-TPI inh 32.4
Cc1ccc(C(=O)NNC(=S)NC(=O)c2ccccc2)cc1	GDH-TPI inh 31 (no result: BioA inh)
Cn1nc(C(=O)N2CCN(S(=O)(=O)c3ccccc3)CC2)c2ccccc2c1=O	Mtb FBA inh 106.9
COc1cc(OC)cc(-c2c(C#Cc3ccsc3)c3cc(-c4ccc(OC)nc4)ccc3n2C)c1	GDH-TPI inh 44
COc1ccc(-c2nc(=S)c3c(n2CCN2CCOCC2)CC(C)(C)OC3)cc1	GDH-TPI inh 38
COc1ccccc1CN1C[C@H](C)[C@@H](OC)CN(C)C(=O)c2ccc(NC(C)=O)cc2OC[C@@H]1C	none (no result: Mtb FBA inh, BH1578 lux ind, GDH-TPI inh)
O=S(=O)(N/N=C/c1ccc(N2CCOCC2)cc1)c1ccc(Br)cc1	GDH-TPI inh 36.4
Cc1noc(C)c1NC(=O)Nc1ccc2c(c1)CC(=O)N([C@H](C)CO)C[C@H](C)[C@H](CN(C)S(=O)(=O)c1c(C)noc1C)O2	none (no result: Mtb FBA inh, BH1578 lux ind, GDH-TPI inh)
Cc1ccc(/C=C(\C#N)C(=O)NC(C)c2ccccc2)o1 (centres undefined)	GDH-TPI inh 33
c1ccc(N2CCCCC2)c(Nc2nc3ccccc3n3cnnc23)c1	none
C#CCn1c(=NC(=O)c2ccc(S(=O)(=O)N3CCc4ccccc4C3)cc2)sc2cc(S(N)(=O)=O)ccc21	GDH-TPI inh 48.1
CN(C)c1ccc(/C=N/n2c(COc3ccccc3)n[nH]c2=S)cc1	GDH-TPI inh 34.6
c1ccc(Nc2nc3ccccc3n3cnnc23)cc1	none
C[C@@H]1CN([C@@H](C)CO)C(=O)c2cc(NC(=O)C3CCCCC3)ccc2O[C@@H]1CN(C)Cc1ccccc1	none (no result: Mtb FBA inh, BH1578 lux ind, GDH-TPI inh)
C[C@@H]1CN([C@@H](C)CO)C(=O)Cc2cc(NS(=O)(=O)c3ccc(Cl)cc3)ccc2O[C@@H]1CN(C)CC1CCCCC1	none (no result: Mtb FBA inh, BH1578 lux ind, GDH-TPI inh)
COc1ccc2c(c1)[nH]c1c(=O)n(CCCN3CCOCC3)cnc12	none (no result: BH1578 lux ind)
CCN(CC)C(=O)COc1ccc(-c2nnc(Nc3ccc(OC)c(C(=O)NC)c3)c3ccccc23)cc1	GDH-TPI inh 45.6 (no result: BioA inh)
CC1(C)CC(=O)C2=C(C1)NC(=O)CC2c1ccc(F)cc1 (centres undefined)	BH1578 lux ind 30.2
C[C@@H]1CCCCO[C@H](CN(C)C(=O)Nc2cccc3ccccc23)[C@@H](C)CN([C@@H](C)CO)C(=O)c2cc(NC(=O)CCCN(C)C)ccc2O1	none (no result: Mtb FBA inh, BH1578 lux ind, GDH-TPI inh)
C[C@@H]1CN([C@H](C)CO)C(=O)c2cc(C3=CCCC3)cnc2O[C@H]1CN(C)Cc1ccccn1	none (no result: Mtb FBA inh, BH1578 lux ind, GDH-TPI inh)
O=C(Nc1ccc2c(c1)CCC2)c1ccc(F)cc1	Mtb FBA inh 117
Cc1ccc2nc(-c3ccco3)c(Nc3ccccc3)n2c1	Mtb FBA inh 192 (no result: BioA inh)
O=C(/C=C/c1ccc2c(c1)OCO2)c1ccccn1	none
COc1cccc(C#Cc2ccc3c(c2)[C@H]2[C@H](CCN2S(=O)(=O)c2ccccc2)[C@H](CO)N3)c1	none (no result: Mtb FBA inh, BH1578 lux ind, GDH-TPI inh)
C[C@@H]1CN([C@@H](C)CO)C(=O)c2cc(C3=CCCCC3)cnc2O[C@@H]1CN(C)C(=O)c1cccnc1	none (no result: Mtb FBA inh, BH1578 lux ind, GDH-TPI inh)
C[C@H](CO)N1C[C@H](C)[C@@H](CN(C)S(C)(=O)=O)Oc2ccc(NC(=O)NC3CCCCC3)cc2CC1=O	none (no result: Mtb FBA inh, BH1578 lux ind, GDH-TPI inh)
c1ccc2c3c(cc(N4CCOCC4)c2c1)OC1(N2CCOCC2)CCCCC1O3 (centres undefined)	Mtb FBA inh 89.5
Cc1c(C(=O)N/N=C/c2cccnc2)sc(N)c1C#N	GDH-TPI inh 31
CCSCCC(NC1=CC(=O)CC(C)(C)C1)C(=O)O (centres undefined)	BH1578 lux ind 17
COc1ccc(-c2cnnc(N/N=C/c3ccc(O)cc3)n2)cc1	GDH-TPI inh 34 (no result: BioA inh)
CCCCN(CC)CCNC(=O)CCC(=O)Nc1ccc2nc(N3CCN(C)CC3)cc(C)c2c1	Mtb FBA inh 138
Cc1ccc(-c2cnc3c(c2)C(=O)N([C@@H](C)CO)C[C@H](C)[C@@H](CN(C)C(=O)c2cccc(F)c2)O3)cc1	none (no result: Mtb FBA inh, BH1578 lux ind, GDH-TPI inh)
COc1cccc2c1cc1c(=O)n(CC(=O)N3CCC(C)CC3)nc(C)n12	Mtb FBA inh active
